Assay results taken from PubChem BioAssay.
Active and inactive are the calls of the source.

Assays:
[1] = test system: PRMT1 (protein arginine N-methyltransferase 1); experiment: PRMT1 binders on small-molecule microarrays, primary screen, biochemical, small-molecule microarray, 635 nm fluorescence (AID 1088); conditions: small-molecule microarray binding, higher = more signal;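 also: binding of Prmt1 protein to compounds spotted on small-molecule microarray slides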
[2] = yeast growth modulation, basal conditions, primary screen, YJM789 clinical isolate, OD600, 24 h (AID 1089);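 also: growth of clinical yeast isolate S. cerevisiae YJM 789 seeded 1000 cells per well; test concentration not given here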; conditions: S. cerevisiae YJM789 growth, higher = more signal, called active from +8 up or from −8 down
[3] = fission yeast growth modulation, primary screen, strain 972, OD600, 24 h, no modulator (AID 1090);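 also: basal condition with compound alone and no growth modifier present; test concentration not given here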; conditions: S. pombe 972 growth, higher = more signal, called active from +8 up or from −8 down
[4] = S. cerevisiae growth modulation with rapamycin, primary screen, strain BY4716, OD600, 96 h (AID 1091); conditions: higher = more signal, called active from +8 up or from −8 down; also: test concentration not given here
[5] = target: Torsin-1A-interacting protein 2 (Homo sapiens) (UniProt Q8NFQ8); experiment: LULL1 binders on small-molecule microarray, primary screen, cell lysate, human LULL1 lysate, 635/667 nm fluorescence (AID 1092); conditions: hLULL1 lysate binding, 635 nm fluorescence, higher = more signal;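 also: probe is lysate of COS7 cells overexpressing human LULL1; score merges per-feature 667 nm fluorescence with signal-to-noise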
Sequence of Torsin-1A-interacting protein 2 (Homo sapiens) (Q8NFQ8 whole entry, looked up): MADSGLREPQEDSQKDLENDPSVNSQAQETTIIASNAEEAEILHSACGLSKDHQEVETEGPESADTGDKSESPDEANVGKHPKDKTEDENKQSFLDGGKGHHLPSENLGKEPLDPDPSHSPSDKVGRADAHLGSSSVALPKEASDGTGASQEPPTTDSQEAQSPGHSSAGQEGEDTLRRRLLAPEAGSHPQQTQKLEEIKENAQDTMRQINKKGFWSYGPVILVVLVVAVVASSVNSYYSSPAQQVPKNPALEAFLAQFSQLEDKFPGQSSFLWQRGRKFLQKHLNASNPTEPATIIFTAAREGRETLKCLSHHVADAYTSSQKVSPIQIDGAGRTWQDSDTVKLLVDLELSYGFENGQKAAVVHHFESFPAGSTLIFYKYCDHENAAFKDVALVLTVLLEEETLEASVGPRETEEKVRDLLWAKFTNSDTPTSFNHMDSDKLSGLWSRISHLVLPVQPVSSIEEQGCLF

[6] = E. coli growth modulation, two-sided OD650, primary screen, E. coli filamentation project, strain DRC41, 24 h (AID 1093); conditions: OD650, 24 h, higher = more signal, called active from +8 up or from −8 down;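 also: MC1000 strain lacking acrAB efflux and sulA so SOS filamentation is blocked; test concentration not given here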
[7] = small-molecule microarray binders of probe aLefty2, primary screen, biochemical, biotinylated probe, 635/667 nm fluorescence (AID 1094); conditions: higher = more signal;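 also: score merges spot fluorescence near 667 nm with spot signal-to-noise ratio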
[8] = test system: Noggin (protein binding on small-molecule microarray); experiment: Noggin binders on small-molecule microarray, primary screen, biochemical, 635/667 nm fluorescence (AID 1095); conditions: 635 nm fluorescence, higher = more signal;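 also: score merges 667 nm feature fluorescence with signal to noise over triplicate slides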
[9] = target: Neurogenic locus notch homolog protein 3 (Homo sapiens) (UniProt Q9UM47); experiment: NOTCH3 binders on small-molecule microarray, primary screen, biochemical, 635/667 nm fluorescence (AID 1096); conditions: NOTCH3 binding, 635 nm fluorescence, higher = more signal
Sequence of Neurogenic locus notch homolog protein 3 (Homo sapiens) (Q9UM47 whole entry, looked up): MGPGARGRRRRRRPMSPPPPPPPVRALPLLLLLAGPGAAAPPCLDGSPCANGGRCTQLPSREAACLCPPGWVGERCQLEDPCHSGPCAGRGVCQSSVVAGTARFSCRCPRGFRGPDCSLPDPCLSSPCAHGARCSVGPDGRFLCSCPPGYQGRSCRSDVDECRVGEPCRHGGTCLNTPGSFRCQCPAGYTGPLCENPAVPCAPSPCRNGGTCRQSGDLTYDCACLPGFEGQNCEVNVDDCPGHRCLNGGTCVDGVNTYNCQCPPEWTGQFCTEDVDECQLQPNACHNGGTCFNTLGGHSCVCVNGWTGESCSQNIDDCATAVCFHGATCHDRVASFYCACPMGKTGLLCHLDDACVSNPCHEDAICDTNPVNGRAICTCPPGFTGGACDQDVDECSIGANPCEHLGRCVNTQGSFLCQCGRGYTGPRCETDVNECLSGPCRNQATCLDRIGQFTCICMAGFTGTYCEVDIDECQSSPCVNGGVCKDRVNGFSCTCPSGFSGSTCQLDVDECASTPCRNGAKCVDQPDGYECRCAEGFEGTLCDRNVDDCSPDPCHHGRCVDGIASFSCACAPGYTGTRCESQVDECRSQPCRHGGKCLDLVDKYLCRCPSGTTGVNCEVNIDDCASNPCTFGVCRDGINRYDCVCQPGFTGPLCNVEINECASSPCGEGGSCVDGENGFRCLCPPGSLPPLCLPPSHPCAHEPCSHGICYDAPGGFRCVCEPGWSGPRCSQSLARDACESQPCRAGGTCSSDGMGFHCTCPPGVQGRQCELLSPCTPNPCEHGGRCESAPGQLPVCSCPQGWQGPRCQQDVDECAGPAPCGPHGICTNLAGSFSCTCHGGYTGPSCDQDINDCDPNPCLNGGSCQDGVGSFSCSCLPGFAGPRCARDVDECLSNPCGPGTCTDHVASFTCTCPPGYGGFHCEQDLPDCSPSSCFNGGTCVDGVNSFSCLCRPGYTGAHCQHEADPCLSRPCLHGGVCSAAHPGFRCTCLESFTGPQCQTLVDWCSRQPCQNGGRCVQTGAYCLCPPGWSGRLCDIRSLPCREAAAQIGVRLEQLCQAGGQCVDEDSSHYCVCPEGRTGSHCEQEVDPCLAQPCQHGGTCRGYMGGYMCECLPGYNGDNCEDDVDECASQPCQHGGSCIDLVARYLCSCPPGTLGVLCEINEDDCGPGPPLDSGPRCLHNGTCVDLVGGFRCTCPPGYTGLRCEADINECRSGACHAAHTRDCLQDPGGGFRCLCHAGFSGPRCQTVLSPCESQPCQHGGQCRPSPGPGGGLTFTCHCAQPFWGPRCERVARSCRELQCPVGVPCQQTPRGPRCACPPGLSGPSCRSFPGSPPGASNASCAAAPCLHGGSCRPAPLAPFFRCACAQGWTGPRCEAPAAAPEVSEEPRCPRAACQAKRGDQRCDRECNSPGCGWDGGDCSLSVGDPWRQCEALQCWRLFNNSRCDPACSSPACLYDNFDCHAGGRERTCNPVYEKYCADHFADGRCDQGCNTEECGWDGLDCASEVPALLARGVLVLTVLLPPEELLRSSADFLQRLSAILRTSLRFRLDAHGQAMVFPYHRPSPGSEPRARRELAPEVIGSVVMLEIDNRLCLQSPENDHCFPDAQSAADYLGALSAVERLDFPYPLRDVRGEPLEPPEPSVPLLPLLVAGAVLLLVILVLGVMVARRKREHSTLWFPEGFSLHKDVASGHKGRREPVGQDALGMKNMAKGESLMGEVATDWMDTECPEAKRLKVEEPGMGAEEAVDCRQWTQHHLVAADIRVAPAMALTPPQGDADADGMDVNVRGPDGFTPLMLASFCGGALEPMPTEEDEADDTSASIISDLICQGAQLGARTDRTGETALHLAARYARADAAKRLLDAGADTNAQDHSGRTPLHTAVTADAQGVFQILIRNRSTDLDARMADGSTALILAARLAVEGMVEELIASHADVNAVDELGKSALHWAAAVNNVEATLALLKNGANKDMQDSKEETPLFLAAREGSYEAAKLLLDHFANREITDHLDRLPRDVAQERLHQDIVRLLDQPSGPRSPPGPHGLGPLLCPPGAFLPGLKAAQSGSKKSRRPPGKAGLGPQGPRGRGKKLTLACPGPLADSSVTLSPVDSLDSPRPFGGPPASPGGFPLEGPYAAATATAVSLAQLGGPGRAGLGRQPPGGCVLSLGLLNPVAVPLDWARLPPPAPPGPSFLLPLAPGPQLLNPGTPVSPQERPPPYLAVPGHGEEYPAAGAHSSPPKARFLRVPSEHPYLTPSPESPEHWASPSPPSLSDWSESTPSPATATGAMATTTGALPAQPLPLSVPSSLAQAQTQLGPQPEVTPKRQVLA

[10] = small-molecule microarray binders of probe aEGFR, primary screen, biochemical, biotinylated probe, 635/667 nm fluorescence (AID 1097); conditions: higher = more signal;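 also: probe is a biotinylated anti-EGFR antibody binding compounds printed on slides; score combines fluorescence near 667 nm and signal to noise of each spot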

Row | SMILES | composite z-score [1] | z-score [2] | z-score [3] | z-score [4] | composite z-score [5] | z-score [6] | composite z-score [7] | composite z-score [8] | composite z-score [9] | composite z-score [10]
1 | COc1cc(COC(C)=O)ccc1OC(C)=O | 0.491 | -2.59 (inactive) | -3.73 (inactive) | -0.724 (inactive) | 0.418 | 3.13 (inactive) | 1.07 | 0.373 | 0.279 | 0.643
2 | C=CCN1C(=O)[C@@]2(CC=C)N=C(c3ccc(OCCCO)cc3)O[C@H]2c2ccccc21 | 1.54 | -3.69 (inactive) | -4.72 (inactive) | 0.764 (inactive) | 3.6 | 1.47 (inactive) | 0.357 | 1.33 | 0.874 | 0.297
3 | COc1ccccc1CN1C(=O)c2ccccc2[C@@]2(Cc3ccccc3N(CC(C)C)C2=O)[C@@H]1c1ccc(CO)cc1 | 0.545 | -0.928 (inactive) | 0.189 (inactive) | -1.03 (inactive) | -0.359 | -0.0514 (inactive) | -0.122 | -0.19 | -0.285 | -0.127
4 | COc1ccccc1CN1C(=O)c2ccccc2[C@@H](C(=O)NC2CC2)[C@@H]1c1ccc(CO)cc1 | 1.54 | 0.827 (inactive) | -0.392 (inactive) | 0.344 (inactive) | 2.28 | 0.772 (inactive) | 0.488 | 1.47 | 1.06 | 0.194
5 | COc1ccc(CCNC(=O)[C@@]2(Sc3ccc(C)cc3)CC(=O)N(C(C)C)[C@@H]2c2ccc(CO)cc2I)cc1 | 0.163 | -0.971 (inactive) | -0.693 (inactive) | 0.706 (inactive) | 0.468 | -0.236 (inactive) | -0.183 | -0.778 | -0.343 | -0.189
6 | CN1C(=O)C2C=CC(C(O)C#Cc3ccccc3)N(N3CCCCC3)C2C1=O (stereo not given) | 0.436 | 0.54 (inactive) | -0.126 (inactive) | -0.296 (inactive) | 0.58 | 0.0497 (inactive) | 0.529 | -0.287 | 0.964 | 0.647
7 | CCN(CC)c1ccc(N2CC=CC34O[C@@H]5C=CCCOC(=O)C5[C@H]3C(=O)N(CCCCCCO)[C@@H]4C2=O)cc1 (stereo not given in full) | -0.171 | -2.16 (inactive) | -0.431 (inactive) | -1.74 (inactive) | 2.94 | 2.49 (inactive) | -0.192 | -0.612 | -0.619 | -0.0493
8 | COCCOC(=O)N1C(=O)[C@@]2(c3cc(C#Cc4ccc(OC)cc4)ccc31)[C@H](c1ccccc1OCCO)N1[C@H](c3ccccc3)[C@H](c3ccccc3)OC(=O)[C@H]1[C@@H]2C(=O)NC[C@H](O)c1ccccc1 | 1.53 | 2.89 (inactive) | 2.09 (inactive) | 7.27 (inactive) | 2.86 | -0.0186 (inactive) | -0.0304 | 1.17 | 1.04 | -0.0267
9 | CC(C)=CCCC(C)=CC(O)C1C=CC2C(=O)N(C)C(=O)C2N1Nc1ccccc1 (stereo not given) | 1.55 | -0.193 (inactive) | -1.26 (inactive) | 2.76 (inactive) | 3.29 | -0.339 (inactive) | 0.245 | 0.411 | 1.03 | 0.167
10 | COc1ccc(C#Cc2ccc3c(c2)[C@]2(C(=O)N3)[C@H](C(=O)NC[C@H](O)c3ccccc3)[C@H]3C(=O)O[C@H](c4ccccc4)[C@H](c4ccccc4)N3[C@@H]2c2ccc(O)cc2)cc1 | 1.55 | 2.26 (inactive) | 0.984 (inactive) | 2.2 (inactive) | 2.98 | -0.0198 (inactive) | 0.0078 | 0.904 | 0.729 | 0.0996
11 | CN1C=C(C(=O)OCCS(C)(=O)=O)C(C(=O)OCCS(C)(=O)=O)=CC(c2ccc(CO)cc2)=CC1C1CC1 (stereo not given) | 0.522 | 0.243 (inactive) | -1.34 (inactive) | 0.678 (inactive) | 1.33 | 0.108 (inactive) | -0.22 | 0.425 | 0.415 | -0.103
12 | CCOC(=O)C[C@H]1[C@H](OC(=O)c2cc3ccccc3oc2=O)[C@@H](NC(=O)c2ccccc2)c2cc(OCCCO)ccc2N1C(=O)c1ccc2ccccc2n1 | 0.258 | 0.157 (inactive) | -0.12 (inactive) | 0.0284 (inactive) | 0.852 | 0.368 (inactive) | -0.193 | 0.918 | 0.662 | -0.0828
13 | C[N+](C)(C)CCCCNC(=O)[C@@H]1C[C@@H]2C(=O)N[C@@H](Cc3ccccc3)C(=O)N2[C@@H]1c1cccc(OCCO)c1 | 0.402 | 0.534 (inactive) | -0.642 (inactive) | -1.14 (inactive) | 1.42 | 1.07 (inactive) | -0.0333 | 0.692 | -0.0417 | -0.169
14 | COc1cc(C(O)C2C=CC3C(=O)NC(=O)C3N2Nc2ccccn2)cc(OC)c1OC (stereo not given) | 1.06 | 0.175 (inactive) | 1.15 (inactive) | 0.42 (inactive) | 3.09 | -1.19 (inactive) | 0.0624 | 0.0228 | 0.158 | 0.0954
15 | CCOC(=O)C[C@H]1[C@H](OC(=O)c2ccc(-c3ccccc3)cc2)[C@@H](NC(=O)Cc2ccc(OC)cc2)c2cc(OCCCO)ccc2N1C(=O)c1ccccc1 | -0.15 | 0.359 (inactive) | 0.822 (inactive) | 0.72 (inactive) | 0.905 | -0.69 (inactive) | 0.044 | 0.763 | 0.238 | -0.122
16 | O=C1O[C@@H](c2ccccc2)[C@@H](c2ccccc2)N2[C@@H](c3ccccc3OCCO)[C@]3(C(=O)Nc4ccc(C#CC5=CCCCC5)cc43)[C@@H](C(=O)N3CCCCCCC3)[C@H]12 | 1.53 | 1.1 (inactive) | -0.354 (inactive) | 2.02 (inactive) | 4.38 | -0.641 (inactive) | 1.74 | 1.88 | 1.02 | 1.34
17 | Cc1ccc(S[C@]2(C(=O)NCCCN(C)C)CC(=O)N(Cc3ccccc3C(F)(F)F)[C@@H]2c2ccc(CO)cc2)cc1 | 0.486 | -0.339 (inactive) | -0.543 (inactive) | -0.914 (inactive) | 1.91 | 0.783 (inactive) | 0.0446 | -0.858 | -1.3 | -0.227
18 | O=C(c1ccccc1)N1C(=O)[C@@]2(Cc3ccccc31)N=C(c1ccc(OCCCO)cc1)O[C@H]2c1ccccc1 | 1.55 | -0.26 (inactive) | -1.23 (inactive) | 1.74 (inactive) | 2.59 | 0.0877 (inactive) | 0.384 | 0.487 | 1.09 | 0.291
19 | C=C[C@H](CO[Si](CC)(CC)CC)N(Cc1ccc(OC(C)=O)c(OC)c1)S(=O)(=O)c1ccc(Br)cc1 | 0.87 | -1.77 (inactive) | -1.01 (inactive) | 0.196 (inactive) | 1.6 | 0.415 (inactive) | 0.476 | -0.0715 | -0.334 | 0.0819
20 | COc1cc2c(cc1O)C(C1CC1)N(Cc1sc3ccccc3c1Cl)CC2 (stereo not given) | 0.641 | -26 (active) | -20 (active) | -1.46 (inactive) | 3.15 | -0.587 (inactive) | -0.0468 | -0.181 | 0.579 | -0.149
21 | COCCOC(=O)N1C(=O)[C@@]2(c3cc(C#Cc4ccc(OC)cc4)ccc31)[C@H](c1ccc(O)cc1)N1[C@H](c3ccccc3)[C@H](c3ccccc3)OC(=O)[C@H]1[C@@H]2C(=O)N1CCc2cc(OC)c(OC)cc2C1 | 1.55 | 0.728 (inactive) | -0.133 (inactive) | 0.803 (inactive) | 2.49 | 1.37 (inactive) | -0.0412 | 0.75 | 1.08 | -0.115
22 | COC(=O)[C@@]1(CCS(=O)(=O)c2ccccc2)N=C(c2ccc(OCCCO)cc2)O[C@H]1c1ccccc1CN=[N+]=[N-] | 1.38 | 0.265 (inactive) | 1.18 (inactive) | 34.4 (active) | 3.01 | 0.706 (inactive) | 0.0054 | 0.338 | 1 | 0.127
23 | C=C[C@H](OC)[C@@H](OC(=O)Nc1ccc(OC)cc1)c1ccc(O)c(F)c1 | 0.148 | 0.337 (inactive) | -1.18 (inactive) | 1.3 (inactive) | 1.89 | 0.512 (inactive) | -0.21 | -0.932 | -0.363 | -0.335
24 | CC(=O)NCCCC[C@@H]1NC(=O)[C@H]2C[C@@H](C(=O)NCCCCCCNC(=O)CS)[C@@H](c3ccc(O)cc3)N2C1=O | 1.15 | 1.2 (inactive) | 0.686 (inactive) | 0.983 (inactive) | 3.13 | 0.189 (inactive) | 0.0283 | -0.773 | -0.372 | -0.258
25 | CO[C@H]1O[C@H](CO)[C@@H](OC(=O)Nc2ccc(C(F)(F)F)cc2)[C@H](OC(=O)Nc2ccc3c(c2)OCO3)[C@@H]1OC(=O)Nc1ccc2c(c1)OCO2 | 1.54 | 2.76 (inactive) | 0.942 (inactive) | 10 (active) | 3.11 | 2.24 (inactive) | -0.0021 | 0.476 | 1.08 | 0.0869
26 | O=C1C2C=CC(C(O)Cc3ccccc3)N(n3cnnc3)C2C(=O)N1Cc1ccccc1 (stereo not given) | 0.411 | -0.112 (inactive) | 0.116 (inactive) | 0.343 (inactive) | 2.93 | -1.25 (inactive) | 0.0906 | -0.785 | 0.153 | -0.0592
27 | C=C(COC)/C(=C/C[C@@H](OC(C)=O)c1ccc(OCCO)cc1)c1cnc2ccccc2c1 | 1.19 | -0.938 (inactive) | -1.5 (inactive) | -1.05 (inactive) | 0.014 | 2.33 (inactive) | -0.0998 | 1.89 | 1.08 | -0.067
28 | CCC(CC)C(O)C1C=CC2C(=O)NC(=O)C2N1Nc1ccccn1 (stereo not given) | -0.26 | 0.188 (inactive) | 1.22 (inactive) | 0.315 (inactive) | 1.35 | -0.691 (inactive) | 0.0744 | -0.441 | -0.412 | 0.148
